Experimental data from PubChem BioAssay (EPA / NIEHS).
“And” between values parts separate entries of the source, which are not always exact repeats. Equal values may be shown once. Results filed as inconclusive are left out. The source holds several records for some structures; these can differ, active in one and inactive in another. The source made the active and inactive calls. The calls were made as follows, unless noted: active = hit-call score of the fitted dose curve at least 0.9, where 1 is the maximum; inactive = score below 0.9.

Assays:
[1] = read-out: Secreted IgG (sIgG), gene 3500; test: BSK_BT_sIgG: BioMAP Diversity Plus: BT Assay for Secreted IgG (sIgG) Biomarker Activity (AID 2284226); conditions: primary human B cells with PBMC
Outline: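 Human B cell plus PBMC co-culture; secreted IgG measured by ELISA 24 h after chemical dosing. Response fitted in positive direction relative to DMSO baseline.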

[2] = BSK_BT_Bcell_Proliferation: Viability Assessment in the BioMAP Diversity Plus: BT Assay for B cell Proliferation (AID 2284227); conditions: primary human B cells with PBMC
Outline: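 Read-out is absorbance at 560 nm from sulforhodamine B staining of total protein, reflecting relative cell numbers in a human B cell and PBMC co-culture after 72 h of chemical exposure. Values were referenced to DMSO.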

[3] = read-out: Interleukin 6 (IL6), IL6 (gene 3569); test: BSK_BT_xIL6: BioMAP Diversity Plus: BT Assay for Interleukin 6 (IL6) Biomarker Activity (AID 2284228); conditions: primary human B cells with PBMC
Outline: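 Human B cell/PBMC co-culture; secreted IL-6 quantified by Luminex xMAP 24 h after chemical dosing, fitted relative to DMSO. Parallel PBMC viability by Alamar Blue after 1 h pretreatment, 20 ng/mL SEB and TSST-1, 90 h incubation.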

[4] = read-out: Tumor necrosis factor (Homo sapiens) (UniProt P01375); test: BSK_BT_xTNFa: BioMAP Diversity Plus: BT Assay for Tumor necrosis factor alpha (TNF-alpha) Biomarker Activity (AID 2284230); conditions: primary human B cells with PBMC
Outline: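 Human primary co-culture of B cells and peripheral blood mononuclear cells; TNF-alpha in supernatant, 24 h post-dose, Luminex multiplex; DMSO = baseline.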

[5] = read-out: Vascular cell adhesion molecule 1 (VCAM1), VCAM1 (gene 7412); test: BSK_MyoF_VCAM1: BioMAP Diversity Plus: MyoF Assay for Vascular cell adhesion molecule 1 (VCAM1) Biomarker Activity (AID 2284231); conditions: primary human lung fibroblasts
Outline: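 Primary human lung fibroblasts (BioMAP MyoF system) dosed with chemical, VCAM-1 measured by ELISA 24 hours later. Fitted in the positive direction against DMSO; parallel SRB staining assessed cytotoxicity.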

[6] = UKN2_HCS_IMR90_cell_viability: Viability Assessment in the University of Konstanz (UKN) Leist Lab Neural Crest Cell Migration Assay in human induced IMR90 Pluripotent Stem Cells (UKN2) (AID 2284233);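 also: viability of neural crest cells differentiated from IMR90 iPSC measured by calcein-AM fluorescence imaging; cells exposed to compound for 24 h after a 24 h migration phase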
Outline: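 Neural crest cells derived from IMR90 iPSC migrate into a stopper-free zone for 24 h in EGF/FGF medium, then are exposed to compound for 24 h. Viability assessed by calcein-AM and Hoechst staining with high-content imaging, fitted bidirectionally versus DMSO.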

[7] = CCTE_Mundy_HCI_Cortical_NOG_NeuronCount: CCTE's Neurite Outgrowth Assay in rat cortical cells for Neuron Count, Mundy Lab (AID 2284236; active = hit-call score of the fitted dose curve at least 0.9, where 1 is the maximum;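 also: neurons counted by imaging betaIII-tubulin and Hoechst stained cortical cells; cells exposed to compound for about 48 hours before fixation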)
Outline: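 Read-out: neuron number by high-content imaging of betaIII-tubulin (Alexa Fluor-488) and Hoechst-labelled rat primary cortical cells.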

[8] = CCTE_Mundy_HCI_Cortical_NOG_BPCount: CCTE's Neurite Outgrowth Assay in rat cortical cells for Branch Point Count, Mundy Lab (AID 2284237)
Outline: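 Measured 50.33 h after dosing, this morphology endpoint uses rat primary cortical cultures labelled for betaIII-tubulin. Branch points are quantified by high-content imaging, with DMSO as negative control and baseline.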

[9] = read-out: Collagen I, COL1A1 (gene 1277); test: BSK_MyoF_CollagenI: BioMAP Diversity Plus: MyoF Assay for Collagen I Biomarker Activity (AID 2284238); conditions: primary human lung fibroblasts
Outline: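 Primary human lung fibroblasts (MyoF system) treated 24 h; Collagen I quantified by ELISA and fitted in positive direction against DMSO. Parallel SRB total-protein staining assessed overt cytotoxicity.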

[10] = read-out: Collagen III, COL3A1 (gene 1281); test: BSK_MyoF_CollagenIII: BioMAP Diversity Plus: MyoF Assay for Collagen III Biomarker Activity (AID 2284239); conditions: primary human lung fibroblasts
Outline: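 Primary human lung fibroblasts (BioMAP MyoF system) exposed 24 h. Collagen III measured by ELISA; positive-direction fit relative to DMSO.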

[11] = CCTE_Mundy_HCI_hNP1_CellTiter: CCTE's Cell Titer-Glo 2 Assay in human neuroprogenitor cells for Viability, Mundy Lab (AID 2284241; active = hit-call score of the fitted dose curve at least 0.9, where 1 is the maximum)
Outline: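 Viability read as luminescent ATP content (CellTiter-Glo, 30 min room temperature) twenty-four hours after dosing, relative to DMSO. Cells: WA09-derived hNP1 neuroprogenitors on poly-L-ornithine/laminin, plated 40 to 44 hours before chemical.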

[12] = read-out: Interleukin 17F (IL17F), IL17F (gene 112744); test: BSK_BT_xIL17F: BioMAP Diversity Plus: BT Assay for Interleukin 17F (IL17F) Biomarker Activity (AID 2284243); conditions: primary human B cells with PBMC
Outline: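 Human PBMC co-cultured with B cells, compound exposure 24 h; secreted IL-17F quantified by Luminex xMAP, referenced to DMSO control. PBMC viability measured in parallel by Alamar Blue reduction.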

[13] = read-out: Actin alpha 1 (ACTA1), ACTA1 (gene 58); test: BSK_MyoF_ACTA1: BioMAP Diversity Plus: MyoF Assay for Actin alpha 1 (ACTA1) Biomarker Activity (AID 2284244); conditions: primary human lung fibroblasts
Outline: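 Human lung fibroblast (MyoF system) cultures dosed with test chemical; alpha-SMA measured by ELISA 24 h after dosing, normalized to DMSO control. Cytotoxicity tracked in parallel cultures by SRB total-protein staining.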

[14] = read-out: Interleukin 2 (IL2), IL2 (gene 3558); test: BSK_BT_xIL2: BioMAP Diversity Plus: BT Assay for Interleukin 2 (IL2) Biomarker Activity (AID 2284245); conditions: primary human B cells with PBMC
Outline: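 Human B cell plus PBMC co-culture, 24 h after chemical dosing; secreted IL-2 quantified by Luminex xMAP multiplex, fitted for signal gain against DMSO baseline.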

[15] = read-out: Basic fibroblast growth factor (bFGF), FGF2 (gene 2247); test: BSK_MyoF_bFGF: BioMAP Diversity Plus: MyoF Assay for Basic fibroblast growth factor (bFGF) Biomarker Activity (AID 2284246); conditions: primary human lung fibroblasts
Outline: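 Human lung fibroblast cultures were dosed and measured 24 h later in 96-well format. bFGF biomarker levels quantified by ELISA, with activity fitted in the positive direction against DMSO.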

[16] = read-out: Collagen IV, COL4A1 (gene 1282); test: BSK_MyoF_CollagenIV: BioMAP Diversity Plus: MyoF Assay for Collagen IV Biomarker Activity (AID 2284247); conditions: primary human lung fibroblasts
Outline: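 Primary human lung fibroblasts (MyoF system) dosed 24 h; Collagen IV measured by ELISA. Activity fitted in positive direction against DMSO; cytotoxicity tracked by SRB total-protein staining in parallel cultures.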

[17] = read-out: Monokine induced gamma interferon (MIG), CXCL9 (gene 4283); test: BSK_KF3CT_MIG: BioMAP Diversity Plus: KF3CT Assay for Monokine induced gamma interferon (MIG) Biomarker Activity (AID 2284248); conditions: primary human keratinocytes with fibroblasts
Outline: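 Human keratinocyte–foreskin fibroblast co-culture; MIG measured by ELISA 24 h after chemical dosing, fitted upward versus DMSO. Cytotoxicity was assessed in parallel cultures by SRB total-protein staining read at 560 nm.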

Measured: AC50

Tumor necrosis factor (Homo sapiens), sequence (P01375 whole entry, looked up): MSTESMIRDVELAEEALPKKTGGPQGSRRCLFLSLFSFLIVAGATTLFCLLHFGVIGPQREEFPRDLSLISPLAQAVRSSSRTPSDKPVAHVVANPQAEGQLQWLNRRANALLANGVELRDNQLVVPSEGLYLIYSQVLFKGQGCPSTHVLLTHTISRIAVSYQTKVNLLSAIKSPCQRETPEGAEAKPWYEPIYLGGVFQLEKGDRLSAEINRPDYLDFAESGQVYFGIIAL

O=S(=O)(O)C(F)(F)C(F)(F)C(F)(F)C(F)(F)F
inactive: [1] | [2] | [3] | [4] | [5] | [6] | [7] | [8] | [9] | [10] | [11] | [12] | [13] | [14] | [15] | [16] | [17]

O=S(=O)(O)C(F)(F)C(F)(F)C(F)(F)C(F)(F)C(F)(F)C(F)(F)F
inactive: [1] | [2] | [3] | [4] | [5] | [6] | [7] | [8] | [9] | [10] | [11] | [12] | [13] | [14] | [15] | [16] | [17]

Sc1ccccc1
inactive: [1] | [2] | [3] | [4] | [5] | [9] | [10] | [12] | [13] | [14] | [15] | [16]

O=C(O)C(F)(F)C(F)(F)C(F)(F)C(F)(F)C(F)(F)C(F)(F)C(F)(F)C(F)(F)F
inactive: [1] | [2] | [3] | [4] | [12] | [14] | [15] | [17]
active: [2] 30 µM | [4] 49.8 µM | [5] 30 µM and 42.6 µM | [9] 37.9 µM and 34.1 µM | [10] 46.8 µM and 47.6 µM | [13] 30 µM and 40.3 µM | [16] 18.9 µM and 13.9 µM

NS(=O)(=O)C(F)(F)C(F)(F)C(F)(F)C(F)(F)C(F)(F)C(F)(F)C(F)(F)C(F)(F)F
active: [1] 23.8 µM and 45.3 µM | [3] 44.5 µM and 43.1 µM | [4] 46.3 µM and 25 µM | [5] 20.2 µM and 26.5 µM | [9] 22.6 µM | [10] 26.2 µM and 28.7 µM | [12] 35.5 µM and 45.9 µM | [13] 10.9 µM and 12 µM | [15] 45.6 µM and 45.4 µM | [16] 7.27 µM and 7.31 µM | [17] 27.9 µM and 51.6 µM
inactive: [2] | [14]
